Screening data (PubChem)
HCV inh = HCV inhibition. Potency, µM (highest dose often 41.8 µM), without a hit: at the highest dose activity change, negative = inhibition, most hits filed as inhibitors. Huh7.5.1 HCVcc-Cre infection, luciferase reporter, 44 h. 340,000 tested, 3.4% active; also: potency is read from the fitted curve at half-maximal effect; % is scaled to controls: 0 for no effect and ±100 for the full control effect
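HCVcc-Cre virus at an moi near 0.5 was added right after compound to cells cultured 4 h from seeding (1,000 cells/well). Luciferase activity was determined 44 h later, 15 min after substrate addition at RT.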
Pf growth 96h = P. falciparum growth inhibition at 96 hour, primary screen for plastid delayed-death inhibitors; P. falciparum luciferase reporter growth, 96 h; Potency, µM (series often up to 28.7 µM), without a hit: at the highest dose activity change, negative = inhibition, hits mostly inhibitors; 320,000 tested, 6.9% active; also: potency is read from the fitted curve at half-maximal effect; % is scaled to controls: 0 for no effect and ±100 for the full control effect
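P. falciparum expressing integrated firefly luciferase, in erythrocytes at 2% hematocrit, 0.05% parasitemia, incubated with compounds 96 h at 37 C, 5% CO2. Growth inhibition read as loss of luminescence; two-generation exposure targets delayed-death apicoplast inhibitors.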
Shiga toxin inh = blocks Shiga toxin action in Vero cells | Vero cells, Shiga toxin protein synthesis inhibition reporter | inhibition, % at 38.7 µM | 290,000 tested, 9.2% active | AID 2315; in the data active = inhibition mostly above about 28%, no sharp cut-off; inactive = mostly below about 43%; also: 0% is about no effect
CHX counter = counter-screen for Shiga toxin inhibitors: cycloheximide protein synthesis inhibition. 300,000 tested, 12% active. AID 2314. max response, %. cell reporter, cycloheximide protein synthesis inhibition counterscreen; in the data active = max response mostly above about 13%, no sharp cut-off; inactive = mostly below about 14%; also: read at 38.3 µM for the half of the compounds with a filed dose; 0% is about no effect
AMA1-RON2 inh = inhibitors of Plasmodium falciparum AMA1-RON2 interaction; AlphaScreen AMA1-biotinylated RON2 peptide binding; Potency, µM (series often up to 58.2 µM), inactives show top-dose activity change, negative = inhibition, actives largely listed as inhibitors; 360,000 tested, 0.2% active;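 also: potency is read from the fitted curve at half-maximal effect; 0% = vehicle wells and -100% = peptide control; nearly all actives have a fitted effect of over 45% in size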
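AMA1 (3D7) with his tag at 25 nM final met compounds first, then biotinylated RON2 peptide at 25 nM; detection used donor plus acceptor beads, 10 µg/mL apiece, read by AlphaScreen after 30 min at room temperature.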
Pf growth 48h = inhibits P. falciparum growth in the first generation, 48 h. P. falciparum luciferase growth in erythrocytes, 48 h. Potency, µM (titrated, usually from 28.7 µM), for inactives: at the top dose activity change, negative = inhibition, hits mostly inhibitors. 310,000 tested, 5.9% active. AID 504832; also: potency is read from the fitted curve at half-maximal effect; % is scaled to controls: 0 for no effect and ±100 for the full control effect
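Cell-based growth assay: transgenic P. falciparum expressing firefly luciferase, cultured in red cells within RPMI 1640 containing 0.5% w/v Albumax, 24 mM bicarbonate and gentamycin. A drop in luciferase activity indicates inhibition.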
The depositor's hits bear a star; i = inactive; ? = inconclusive; . = no result given; + = active, no number; ! = repeats disagree; [ ] = another dose, or the depositor's remark. In the library only some 21% were active in any assay of this set; here they are far more common. Unless noted, calls follow the shape of the dose curve; as a rule, active = well fitted curve in the direction sought with a large enough effect; inconclusive = small, poorly fitted or top-dose-only effect, or another doubt; inactive = no such curve, though single readings can be large; an effect the other way counts as inactive or inconclusive.

SMILES | HCV inh | Pf growth 96h | Shiga toxin inh | CHX counter | AMA1-RON2 inh | Pf growth 48h
O=C(Nc1nnc(/C=C/c2ccccc2)s1)c1ccco1 | 12.0% | 8.4% | 63.5* | 29.9* | 20.1% | 9.4%
O=C(/C=C/c1ccc([N+](=O)[O-])s1)N1CCCCC1 | ? | ? | 16.5 | 23.8* | 3.4% | ?
c1ccc(CC2CCN(c3nc4ccccc4n4nnnc34)CC2)cc1 | -2.7% | ? | 17.2 | 8.5* | 20.5% | -5.3%
CN(C(=O)c1cccc(NC(=O)Cc2cccc(NC(=O)C3CCN(C(=O)c4ccccc4)CC3)c2)c1)C1CC1 | -12.4% | . | . | . | -4.4% | .
C(=N\Nc1nc(-c2ccccc2)cs1)/c1ccco1 | ? | -19.0% | 60.6* | 38.2* | 13.8% | 3.8%
CC1CC(NC(=O)/C=C/C(=O)O)CC(C)(C)C1 (stereo not drawn) | ? | -10.5% | -8.2 | 0.7 | -2.6% | -1.1%
Cc1cc(C(=O)NNC(=S)NC2CCCCC2)cs1 | ? | 5.0% | 33.7 | 17.0* | 109.7% | 74.0%
C[N+]1=C2CCCCCN2C(O)(c2ccccc2)C1 (stereo not drawn) | 26.7% | 8.28µM* | -7.8 | -1.9 | 6.0% | 16.3%
CCOc1ccc(N(CC(=O)Nc2ccc3c(c2)OCCO3)S(=O)(=O)c2c(C)noc2C)cc1 | -11.8% | 10.4µM* | 3.0 | -4.0 | -3.2% | .
Cc1ccc(N(CCC#N)C(=O)COC(=O)C2CCN(S(=O)(=O)c3ccc4c(c3)OCCO4)CC2)cc1 | 5.6% | 2.2% | . | . | -5.5% | -16.6%
Cc1cc(C)c(C(=O)NC2CCCc3c2cnn3-c2ccc(C)c(C)c2)c(=O)[nH]1 (stereo not drawn) | -22.9% | 22.5% | 25.5 | 27.0* | 0.0% | 0.9%
CC(=O)Nc1ccc(NC(=O)C(C)OC(=O)c2c(C)nn(-c3ccccc3)c2Cl)cc1 (stereo not drawn) | -6.6% | ? | . | . | 2.1%[11.6 µM] | ?
CCN1C(=O)[C@H]2[C@H]3CN=C(SC)N3[C@@](Cc3ccccc3)(C(=O)OC)[C@H]2C1=O | 0.562µM* | . | . | . | 5.9% | .
Cc1ccc(S(=O)(=O)N2CCOC2C(Cl)(Cl)Cl)cc1 (stereo not drawn) | 3.2% | 13.8% | -9.0 | -2.5 | 0.0% | 8.28µM*
COCCN1C(=O)N[C@@H](c2cccs2)C(C(C)=O)=C1C | 6.8% | . | . | . | -16.4% | .
O=C(/C=C/c1ccc([N+](=O)[O-])s1)N1CCCC1 | ? | 10.4µM* | 10.0 | -1.6 | -1.4% | 13.1µM*
O=C(O)c1[nH]c(=O)[nH]c(=O)c1F | ? | 0.0033µM* | -6.1 | 0.8 | 55.4% | 0.0117µM*
Cc1nc2ccc3nc(NC(=O)c4ccc5c(c4)OCCO5)sc3c2s1 | ? | . | -12.7 | 12.2* | 15.2% | 77.9%
Clc1ccc(CSC(Cn2ccnc2)c2ccc(Cl)cc2Cl)cc1 (stereo not drawn) | 6.0%[8.37 µM] | 2.94µM* | -9.9 | -2.7 | 2.2% | 2.08µM*
COc1ccccc1N(Cc1cc(=O)[nH]c2ccccc12)C(C)=O | 23.3% | 5.3% | -8.2 | -1.4 | 6.9% | 3.1%
C=CCn1c(SCC(=O)Nc2ccc(OC)cc2)nc2ccccc2c1=O | -12.6% | 105.3% | 18.6 | 0.5 | -10.5% | -3.4%
CC(=O)OCCn1c2nc(=O)[nH]c(=O)c-2nc2cc(C)c(C)cc21 | ? | ? | -12.7 | -2.6 | -3.4% | ?
COc1cccc2oc(SC)cc(=O)c12 | . | . | + | 30.2 | . | .
CCc1ccc(NC(=O)Cn2ncc3c4ccccc4n(C)c3c2=O)cc1 | 12.3% | 30.1% | -8.7 | -0.7 | -12.1% | 46.5%
CCN1CCN(C(=O)/C(C#N)=C/c2ccc(OC(F)F)cc2)CC1 | 20.7% | 52.8% | -9.1 | -5.4 | 4.1% | -13.5%
SMILES | HCV inh | Pf growth 96h | Shiga toxin inh | CHX counter | AMA1-RON2 inh | Pf growth 48h
Clc1ccc([C@@H](OCCN2CCCCC2)c2ccccc2)cc1 | . | 3.22µM* | . | . | . | ?
CC12CN3CCN(CC(C3)C1O)C2 (stereo not drawn) | 0.9% | ? | -14.8 | 3.4 | -8.0% | .
CN(C)/N=C/C=C1\CC/C(=C\c2ccc(Br)cc2)C1=O | -15.5% | -4.2% | -4.2 | 12.5 | -13.3% | .
CN1CCc2c(sc3c2c(=O)n(-c2ccccc2)c2nnc(SCc4ccccc4)n32)C1 | ? | . | 15.5 | 12.4 | -2.8% | 6.57µM*
COc1cc(/C=C(/NC(=O)c2ccccc2)C(=O)Nc2ccccc2)c([N+](=O)[O-])cc1OC | ? | -38.1% | 29.0 | -1.9 | 0.7% | 8.3%
CC(C)N1C(=O)C(Cc2nc3ccccc3c(=O)n2-c2ccccc2)c2ccccc21 (stereo not drawn) | ? | 9.28µM* | -8.2 | -2.7 | -14.6% | 9.28µM*
c1cncc(Nc2c3ccccc3nc3ccccc23)c1 | ? | 3.9% | 0.8 | -6.0 | -19.9% | ?
CSc1nc(-c2ccccc2)nn1S(=O)(=O)c1ccccc1 | 6.4% | 17.2% | 35.3 | 17.5* | -0.7% | 27.4%
O=C(NCc1ccccc1)NC1CCCCC1 | -11.3% | -28.7% | 41.8* | 38.5* | 2.7% | .
CCN(CC)CCNC(=O)CNC(=O)c1nn(-c2ccc(OC)cc2OC)c(=O)c2ccccc12 | 0.1% | ? | -6.2 | -3.1 | 9.0% | .
COc1cc(OC)c(C(=O)OCC(=O)N2CCOCC2)cc1OC | 1.9% | 18.8% | -5.9 | 0.7 | -1.2% | 16.5%
Cc1ccc(-c2cc(-c3ccccc3)nc(N/N=C/c3cccnc3)n2)cc1 | . | . | . | . | 7.4% | .
CC1(C(=O)NS(=O)(=O)C2CC2)CCCN(C(=O)c2c(F)cccc2F)C1 (stereo not drawn) | . | . | . | . | 1.6% | .
CCCC(=O)Nc1ccc(Br)cn1 | 3.0% | -27.3% | 20.3 | 4.7 | 14.0% | .
CC1(C(=O)NS(=O)(=O)c2cccc(F)c2)CCN1C(=O)c1ccccc1 (stereo not drawn) | . | . | . | . | 22.9% | .
O=C(Nc1ccc(Cl)cn1)c1ccc(-c2ccc(Cl)c(Cl)c2)o1 | 30.4% | . | . | . | 7.5% | .
CCOC(=O)c1sc(NC(=O)c2c(C)nn(Cc3ccccc3)c2C)cc1C | 17.8µM* | 0.7% | 37.4 | 9.7 | -12.0% | 9.28µM*
O=C(NNC(=O)c1cccc2ccccc12)c1ccc2c(c1)OCO2 | -5.3% | 85.5% | 50.0* | 24.1* | 45.3% | 46.8%
Cc1cccc(C)c1NC(=O)C(c1ccccc1)N1CCC(c2ccccc2)CC1 (stereo not drawn) | . | . | . | . | -0.9% | .
CC(=O)c1cn(CC(=O)Nc2ccc(C)cc2C)c2ccccc12 | 5.62µM* | . | -6.9 | 0.9 | 0.4% | ?
COc1ccc(C(=O)C[n+]2cccc(Br)c2)cc1 | 10.6% | -17.3% | 33.5 | 9.7* | -5.7% | ?
O=C(Cc1ccccc1[N+](=O)[O-])NNC(=O)Nc1ccc2c(c1)OCO2 | 28.4% | ? | 1.6 | -0.4 | 47.1% | 23.9%
CC(C)N(C(=O)CSc1nnc(NC(=O)C2CCC2)s1)C(C)C | 0.6% | ? | -11.1 | 4.9 | -4.6% | 6.57µM*
Cc1nn(Cc2ccccc2)c(C)c1C(=O)OCC(=O)NCc1ccco1 | 2.7% | -43.6% | -4.8 | -1.9 | -0.8% | .
Cc1c(C(=O)Nc2cccc(F)c2)cnn1-c1ccccc1 | 11.2µM* | -11.2% | 63.6* | 39.0* | -3.4% | 262.1%
